# Laboratory results reported in PubChem BioAssay.
# Values joined by “and” are separate entries in the source; they are usually repeats but may differ in a detail not shown here. Equal entries are not always repeated. Active and inactive are the calls of the source. Unless noted, no stated cut-off is given here; in the data, active means inhibition above about 80%; inactive means the rest.
# Key:
# [1] = HDN33 neuroblastoma growth inhibition, cell-based, chromothripsis tumors, cisplatin or BGB combos (AID 1671450); conditions: HDN33 neuroblastoma cells, stronger effect = higher value;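 further: cells exposed to compound for four days; 0% = vehicle DMSO and 100% = cell killing by high DMSO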
# [2] = ICB984 medulloblastoma cell growth inhibition, synergistic combos for chromothripsis tumors, cisplatin or BGB combos (AID 1671451; call rule not given here;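 further: cells exposed for 96 hours before readout; 0% = vehicle DMSO and 100% = killing by high DMSO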); conditions: ICB984 medulloblastoma cells, drug combinations, stronger effect = higher value
# [3] = LFS_MB_1R medulloblastoma cell growth inhibition, synergistic combos for chromothripsis tumors, cisplatin or BGB combos (AID 1671452); conditions: LFS_MB_1R medulloblastoma cells, stronger effect = higher value;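 further: cells exposed for 96 hours before readout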
# [4] = HTB85 osteosarcoma cell growth inhibition, synergistic combos for chromothripsis tumors, BGB or cisplatin IC20 combos (AID 1671453); conditions: HTB85 osteosarcoma cells, drug combinations, stronger effect = higher value;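 further: cells exposed for 96 hours before readout; 0% = vehicle DMSO and 100% = high DMSO killing control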
# [5] = CRL2098 osteosarcoma cell growth inhibition, synergistic combos for chromothripsis tumors, BGB or cisplatin IC20 combos (AID 1671454); conditions: CRL2098 osteosarcoma cells, drug combinations, stronger effect = higher value;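 further: cells exposed for 96 h before readout; 0% = vehicle DMSO and 100% = killing by high DMSO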
# [6] = HD-MB03 medulloblastoma cell growth inhibition, synergistic combos for chromothripsis tumors, BGB or cisplatin IC20 combos (AID 1671455; in the data active means inhibition above about 83%;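 further: 0% = vehicle DMSO and 100% = high DMSO as cytotoxic control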); conditions: HD-MB03 medulloblastoma cells, stronger effect = higher value
# [7] = UWB1.289 ovarian carcinoma cell growth inhibition, synergistic combos for chromothripsis tumors, BGB or cisplatin combos (AID 1671456); conditions: UWB1.289 ovarian carcinoma cells, stronger effect = higher value;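 further: cells exposed to compound for four days; 0% = vehicle DMSO and 100% = killing by high DMSO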
# [8] = LFS_MB_2R medulloblastoma cell growth inhibition, synergistic combos for chromothripsis tumors, cisplatin combos (AID 1671457); conditions: LFS_MB_2R medulloblastoma cells, stronger effect = higher value;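 further: cells exposed to compound for four days before readout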
# [9] = MDA-MB-436 breast carcinoma cell growth inhibition, synergistic combos for chromothripsis tumors, BGB or cisplatin combos (AID 1671458; call rule not given here;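 further: cells exposed for 96 hours; 0% = vehicle DMSO and 100% = killing by high DMSO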); conditions: MDA-MB-436 breast carcinoma growth inhibition, drug combinations, stronger effect = higher value
# [10] = UWB1.289_BRCA1 ovarian cancer growth, cell-based, BGB or cisplatin combinations (AID 1671459); conditions: UWB1.289 BRCA1 ovarian carcinoma, drug combinations, stronger effect = higher value
# [11] = human astrocyte viability loss, single and combined drugs, cytotoxicity control for chromothriptic childhood tumor combination screen, cell-based, BGB or cisplatin IC20 combos (AID 1671460); conditions: Human astrocytes, drug combinations, stronger effect = higher value;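 further: cells exposed to compounds for 96 hours before viability readout; 0% = vehicle and 100% = killing control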
# [12] = growth inhibition of BT084 medulloblastoma cells, cell-based, ICGC_MB145, cisplatin and BGB IC40 combos (AID 1671461); conditions: drug combinations, stronger effect = higher value;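 further: cells exposed to drugs for 96 hours; 0% = vehicle DMSO and 100% = high DMSO full killing control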
# [13] = growth inhibition of RCMB18 medulloblastoma cells, cell-based, cisplatin and BGB IC40 combos (AID 1671462); conditions: stronger effect = higher value;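 further: cells exposed to compound for four days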
# [14] = growth inhibition of CRL1545 osteosarcoma cells, cell-based, cisplatin and BGB IC20 combos (AID 1671464); conditions: stronger effect = higher value;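 further: cells exposed to compound for 96 hours before readout; 0% = vehicle DMSO and 100% = high DMSO killing control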
# [15] = measured here: with cisplatin IC20 combination, at 0.5 µM
# [16] = measured here: combination with cisplatin, at 0.5 µM
# [17] = measured here: combination with cisplatin, at 5 µM
structure (smiles),measurement,setting,value
NC(=O)c1ccc(I)c([N+](=O)[O-])c1,inhibition,[1]; [15],8.47% and -16.9%
same,inhibition,"[1]; single agent, at 5 µM",-4.01% and -42.6%
same,inhibition,"[2]; BGB IC20 combo, at 0.005 µM",6.79% and -19.8%
same,inhibition,"[2]; BGB IC40 combo, at 0.005 µM",-8.71% and -63.3%
same,inhibition,"[2]; BGB IC40 combo, at 0.05 µM",6.96% and -25.8%
same,inhibition,[2]; at 0.5 µM,-18.4% (inactive) and -40.8% (inactive)
same,inhibition,"[2]; cisplatin combo, at 0.05 µM",4.36% and -30.8%
same,inhibition,"[2]; cisplatin combo, at 0.5 µM",-11.9% and -53.2%
same,inhibition,"[2]; cisplatin combo, at 5 µM",-10.4% and -25.8%
same,inhibition,"[2]; measured here: 5 uM single agent, at 5 µM",-7.67% and -25%
same,inhibition,[3]; at 0.5 µM,-3.89% (inactive) and -33.7% (inactive)
same,inhibition,"[3]; measured here: combination with BGB IC40, at 0.05 µM",-3.85% and -20%
same,inhibition,[3]; [16],-8.55% and -54.4%
same,inhibition,[3]; [17],14.7% and -8.48%
same,inhibition,[4]; at 0.5 µM,9.09% (inactive) and -11.2% (inactive)
same,inhibition,"[4]; measured here: with BGB IC20, at 0.5 µM",18.2% and -8.85%
same,inhibition,"[4]; measured here: with BGB IC20, at 5 µM",-13% and -0.795%
same,inhibition,"[4]; measured here: with cisplatin IC20, at 0.5 µM",-4.67% and -22.1%
same,inhibition,"[4]; measured here: with cisplatin IC20, at 5 µM",-22.8% and -21.8%
same,inhibition,"[4]; single agent, at 5 µM",-0.511% and -17.6%
same,inhibition,[5]; at 0.5 µM,-9.77% (inactive) and -68.7% (inactive)
same,inhibition,"[5]; measured here: combination with BGB at IC20, at 0.5 µM",4.55% and -23.6%
same,inhibition,"[5]; measured here: combination with cisplatin at IC20, at 0.5 µM",-0.612% and -98.1%
same,inhibition,[6]; at 0.5 µM,2.12% (inactive) and -9.81% (inactive)
same,inhibition,"[6]; measured here: combo with BGB at IC20, at 0.5 µM",8.1% and -18.5%
same,inhibition,"[6]; measured here: combo with cisplatin at IC20, at 0.5 µM",1.77% and -5.96%
same,inhibition,[7]; at 0.5 µM,4.39% (inactive) and -12.6% (inactive)
same,inhibition,"[7]; measured here: inhibition with BGB combination, at 0.05 µM",-4.87% and -28.1%
same,inhibition,"[7]; measured here: inhibition with cisplatin combination, at 0.05 µM",4.41% and -26.6%
same,inhibition,[8]; at 0.5 µM,-3.62% (inactive) and -27.7% (inactive)
same,inhibition,[8]; [16],4.37% and -27.4%
same,inhibition,[8]; [17],-55.7% and -23.8%
same,inhibition,[9]; at 0.5 µM,-14.6% (inactive) and -27.1% (inactive)
same,inhibition,"[9]; measured here: BGB combination, at 0.5 µM",-12.7% and -19.7%
same,inhibition,"[9]; measured here: BGB combination, at 5 µM",6.5% and -14.3%
same,inhibition,"[9]; measured here: cisplatin combination, at 0.5 µM",-24.5% and -37.3%
same,inhibition,"[9]; measured here: cisplatin combination, at 5 µM",-16.7% and -24%
same,inhibition,"[10]; BGB combination, concentration series, at 5 µM",8.62% and -14.6%
same,inhibition,[10]; at 0.5 µM,3.67% (inactive) and -21.5% (inactive)
same,inhibition,"[10]; cisplatin combination, concentration series, at 5 µM",11.7% and -8.59%
same,inhibition,[11]; at 0.5 µM,13.4% (inactive) and -16.5% (inactive)
same,inhibition,"[11]; measured here: combo with BGB IC20, at 0.5 µM",12.4% and -9.72%
same,inhibition,"[11]; measured here: combo with cisplatin IC20, at 0.5 µM",18.2% and -4.93%
same,inhibition,[12]; at 0.5 µM,-19.3% (inactive) and -16.2% (inactive)
same,inhibition,"[12]; cisplatin combination, at 0.5 µM",8.84% and -1.53%
same,inhibition,"[12]; cisplatin combination, at 5 µM",4.99% and 0.215%
same,inhibition,"[12]; measured here: BGB IC40 combination 0.05 uM, at 0.05 µM",25.4% and -22.5%
same,inhibition,"[12]; single agent, at 5 µM",-9.27% and -35.4%
same,inhibition,[13]; at 0.5 µM,2.19% (inactive) and -9.96% (inactive)
same,inhibition,"[13]; cisplatin combo, at 5 µM",15.5% and 33.9%
same,inhibition,"[13]; measured here: BGB IC40 combination, at 0.05 µM",-12.1% and -17.3%
same,inhibition,[13]; [16],21.4% and 23.8%
same,inhibition,"[13]; single agent, at 5 µM",-9.55% and -39.2%
same,inhibition,[14]; at 0.5 µM,3.31% (inactive) and -13.9% (inactive)
same,inhibition,"[14]; measured here: with BGB IC20 combination, at 0.5 µM",-14.5% and -22.9%
same,inhibition,[14]; [15],10.2% and -9.34%
same,inhibition,"[14]; single agent, at 0.05 µM",-40.1% and -19.9%
same,inhibition,"[14]; single agent, at 5 µM",-12.7% and -3.93%
